Inconclusive results are not listed. Activity calls are given as the source filed them. Calls follow the shape of the dose curve; as a rule, active = well fitted cell-killing curve with a large enough effect; inconclusive = small, poorly fitted or top-dose-only effect, or effect the other way; inactive = flat fitted curve, though single readings scatter.
Tests used:
Test in all cases: Primary qHTS to identify gynecologic anti-cancer compounds using libraries of approved drugs and bioactive compounds (AID 1345084); also: nearly all actives have a fitted effect of over 55% in size
C33A = settings: Gynecologic cancer cell panel viability, ATPlite luminescence, 48 h; series mostly up to 57.5 µM
Method in brief: (§1)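 Five-concentration response, 48 h; readout is ATP-driven luciferase luminescence.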

CAOV3 = settings: Gynecologic cancer cell panel viability, ATPlite luminescence, 48 h; series mostly up to 57.5 µM
Method in brief: as §1

CASKI = settings: Gynecologic cancer cell panel viability, ATPlite luminescence, 48 h; series mostly up to 57.5 µM
Method in brief: as §1

Es-2 = settings: Gynecologic cancer cell panel viability, ATPlite luminescence, 48 h; series mostly up to 57.5 µM
Method in brief: as §1

HeLa = settings: Gynecologic cancer cell panel viability, ATPlite luminescence, 48 h; series mostly up to 57.5 µM
Method in brief: as §1

Hek293T = settings: Gynecologic cancer cell panel viability, ATPlite luminescence, 48 h, control line for the selectivity index; series mostly up to 57.5 µM
Method in brief: as §1

JEG-3 = settings: Gynecologic cancer cell panel viability, ATPlite luminescence, 48 h; series mostly up to 57.5 µM
Method in brief: as §1

OV90 = settings: Gynecologic cancer cell panel viability, ATPlite luminescence, 48 h; series mostly up to 57.5 µM
Method in brief: as §1

PA-1 = settings: Gynecologic cancer cell panel viability, ATPlite luminescence, 48 h; series mostly up to 57.5 µM
Method in brief: as §1

SKOV3 = settings: Gynecologic cancer cell panel viability, ATPlite luminescence, 48 h; series mostly up to 57.5 µM
Method in brief: as §1

Tov-21-G = settings: Gynecologic cancer cell panel viability, ATPlite luminescence, 48 h; series mostly up to 57.5 µM
Method in brief: as §1

Tov112D = settings: Gynecologic cancer cell panel viability, ATPlite luminescence, 48 h; series mostly up to 57.5 µM
Method in brief: as §1
% is scaled to controls: 0 for no effect and ±100 for the full control effect; potency is read from the fitted curve at half-maximal effect.

O=C(O)c1cn(C2CC2)c2cc(N3C[C@@H]4C[C@H]3CN4)c(F)cc2c1=O
inactive: Potency (C33A) | Potency (CAOV3) | Potency (CASKI) | Potency (Es-2) | Potency (HeLa) | Potency (Hek293T) | Potency (JEG-3) | Potency (OV90) | Potency (PA-1) | Potency (SKOV3) | Potency (Tov-21-G) | Potency (Tov112D)

CC(C)(O)/C=C/C1=CC(=O)[C@@](C)(O)C[C@H]1O
inactive: Potency (C33A) | Potency (CAOV3) | Potency (CASKI) | Potency (Es-2) | Potency (HeLa) | Potency (Hek293T) | Potency (JEG-3) | Potency (OV90) | Potency (PA-1) | Potency (SKOV3) | Potency (Tov-21-G) | Potency (Tov112D)

CC1CCN(C(=O)CC#N)CC1N(C)c1ncnc2[nH]ccc12 (stereo not given)
inactive: Potency (C33A) | Potency (CAOV3) | Potency (CASKI) | Potency (Es-2) | Potency (HeLa) | Potency (Hek293T) | Potency (JEG-3) | Potency (OV90) | Potency (PA-1) | Potency (SKOV3) | Potency (Tov-21-G) | Potency (Tov112D)

COc1ccc(/C=C/C(=O)O[C@@H]2[C@@H](O)[C@@H](O)[C@H](O[C@@H]3C=C(CO)[C@H]4[C@H](O[C@@H]5O[C@H](CO)[C@@H](O)[C@H](O)[C@H]5O)OC=C[C@H]43)O[C@H]2C)cc1O
inactive: Potency (C33A) | Potency (CAOV3) | Potency (CASKI) | Potency (Es-2) | Potency (HeLa) | Potency (Hek293T) | Potency (JEG-3) | Potency (OV90) | Potency (PA-1) | Potency (SKOV3) | Potency (Tov-21-G) | Potency (Tov112D)

COc1c2c(cc3c1-c1c(cc4c(c1OC)OCO4)CC(C)C(C)C3)OCO2 (stereo not given)
inactive: Potency (C33A) | Potency (CAOV3) | Potency (CASKI) | Potency (Es-2) | Potency (HeLa) | Potency (Hek293T) | Potency (JEG-3) | Potency (OV90) | Potency (PA-1) | Potency (SKOV3) | Potency (Tov-21-G) | Potency (Tov112D)

CC(C)=CCC[C@](C)(O)[C@H]1CC[C@]2(C)[C@@H]1[C@H](O)CC1[C@@]3(C)CC[C@H](O)C(C)(C)C3[C@@H](O[C@@H]3O[C@H](CO)[C@@H](O)[C@H](O)[C@H]3O[C@@H]3OC[C@@H](O)[C@H](O)[C@H]3O)C[C@]12C (stereo not given in full)
inactive: Potency (C33A) | Potency (CAOV3) | Potency (CASKI) | Potency (Es-2) | Potency (HeLa) | Potency (Hek293T) | Potency (JEG-3) | Potency (OV90) | Potency (PA-1) | Potency (SKOV3) | Potency (Tov-21-G) | Potency (Tov112D)

CC(c1ncncc1F)C(O)(Cn1cncn1)c1ccc(F)cc1F (stereo not given)
inactive: Potency (C33A) | Potency (CAOV3) | Potency (CASKI) | Potency (Es-2) | Potency (HeLa) | Potency (Hek293T) | Potency (JEG-3) | Potency (OV90) | Potency (PA-1) | Potency (SKOV3) | Potency (Tov-21-G) | Potency (Tov112D)

CCOC(=O)c1cc(C#N)c(N2CCC(C(=O)NS(=O)(=O)Cc3ccccc3)CC2)nc1C
inactive: Potency (C33A) | Potency (CAOV3) | Potency (CASKI) | Potency (Es-2) | Potency (HeLa) | Potency (Hek293T) | Potency (JEG-3) | Potency (OV90) | Potency (PA-1) | Potency (SKOV3) | Potency (Tov-21-G) | Potency (Tov112D)

C[C@H]1CC(=O)Nc2cccc(-c3cnn(C(C)(C)C)c3)c2N1
inactive: Potency (C33A) | Potency (CAOV3) | Potency (CASKI) | Potency (Es-2) | Potency (HeLa) | Potency (Hek293T) | Potency (JEG-3) | Potency (OV90) | Potency (PA-1) | Potency (SKOV3) | Potency (Tov-21-G) | Potency (Tov112D)

CC(=O)O[C@H]1[C@H](O[C@H]2[C@@H]3C=CO[C@@H](O[C@@H]4O[C@H](CO)[C@@H](O)[C@H](O)[C@H]4O)[C@@H]3[C@@]3(CO)O[C@@H]23)O[C@@H](C)[C@H](OC(=O)/C=C/c2ccccc2)[C@H]1OC(=O)/C=C/c1ccccc1
inactive: activity change, negative = cytotoxicity (C33A) 1.54% [at 11.6 µM] | activity change, negative = cytotoxicity (CAOV3) 23.2% [at 11.6 µM] | activity change, negative = cytotoxicity (CASKI) 9.13% [at 11.6 µM] | activity change, negative = cytotoxicity (Es-2) 2.44% [at 11.6 µM] | activity change, negative = cytotoxicity (HeLa) -1.93% [at 11.6 µM] | activity change, negative = cytotoxicity (Hek293T) -2.9% [at 11.6 µM] | activity change, negative = cytotoxicity (JEG-3) -3.47% [at 11.6 µM] | activity change, negative = cytotoxicity (OV90) 3.4% [at 11.6 µM] | activity change, negative = cytotoxicity (PA-1) 16.9% [at 11.6 µM] | activity change, negative = cytotoxicity (SKOV3) 5.38% [at 11.6 µM] | activity change, negative = cytotoxicity (Tov-21-G) -0.504% [at 11.6 µM] | activity change, negative = cytotoxicity (Tov112D) 5.71% [at 11.6 µM]

CC(C)C(C#N)O[C@@H]1O[C@H](CO[C@@H]2O[C@@H](C)[C@H](O)[C@@H](O)[C@H]2O)[C@@H](O)[C@H](O)[C@H]1O (stereo not given in full)
inactive: Potency (C33A) | Potency (CAOV3) | Potency (CASKI) | Potency (Es-2) | Potency (HeLa) | Potency (Hek293T) | Potency (JEG-3) | Potency (OV90) | Potency (PA-1) | Potency (SKOV3) | Potency (Tov-21-G) | Potency (Tov112D)

Cc1cc(C)cc(C(=O)NOCCCCCC(=O)NO)c1
active: Potency (C33A) 3.98 µM | Potency (CAOV3) 8.91 µM | Potency (CASKI) 7.08 µM | Potency (Es-2) 3.16 µM | Potency (HeLa) 3.16 µM | Potency (Hek293T) 3.55 µM | Potency (JEG-3) 3.16 µM | Potency (OV90) 3.98 µM | Potency (PA-1) 0.891 µM | Potency (SKOV3) 3.16 µM | Potency (Tov-21-G) 8.91 µM | Potency (Tov112D) 3.55 µM

C[C@@H](O)[C@H](NC(=O)c1ccc(C#Cc2ccc(CN3CCOCC3)cc2)cc1)C(=O)NO
inactive: Potency (C33A) | Potency (CAOV3) | Potency (CASKI) | Potency (Es-2) | Potency (HeLa) | Potency (Hek293T) | Potency (JEG-3) | Potency (OV90) | Potency (PA-1) | Potency (SKOV3) | Potency (Tov-21-G) | Potency (Tov112D)

COC(=O)c1cc(OC)c(O[C@@H]2O[C@@H](C)[C@H](O)[C@@H](O)[C@H]2O)c(OC)c1
inactive: Potency (C33A) | Potency (CAOV3) | Potency (CASKI) | Potency (Es-2) | Potency (HeLa) | Potency (Hek293T) | Potency (JEG-3) | Potency (OV90) | Potency (PA-1) | Potency (SKOV3) | Potency (Tov-21-G) | Potency (Tov112D)

Cc1cn(C2C=CC(CO)O2)c(=O)[nH]c1=O (stereo not given)
inactive: Potency (C33A) | Potency (CAOV3) | Potency (CASKI) | Potency (Es-2) | Potency (HeLa) | Potency (Hek293T) | Potency (JEG-3) | Potency (OV90) | Potency (PA-1) | Potency (SKOV3) | Potency (Tov-21-G) | Potency (Tov112D)

Reference: PubChem BioAssay (NCATS)
